In PubChem BioAssay one finds composite z-score, composite Z-score and z-score data, which are given here for 8 compounds.

One assay has as its target Albumin (Bos taurus) (UniProt P02769). In words: bovine serum albumin binders on microarray, profiling panel, artefact control for SMM control protein annotation, biochemical, small-molecule microarray, Alexa647 label, 635/667 nm fluorescence (AID 1118).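 Further: score merges 667 nm emission intensity and signal-to-noise per printed compound spot.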 As to conditions: BSA-A647 binding, fluorescence 635 nm, higher = more signal.
Assay [1] can be described thus: small-molecule microarray binders of probe aXIP, primary screen, biochemical, NeuroSMM set, 635/667 nm fluorescence (AID 1119).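 Further: probe is the protein aXip251-270 applied at 1 µg/mL to compound-printed slides; binding of probe to printed compounds measured as 667 nm fluorescence plus signal to noise.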 As to conditions: higher = more signal, called active from +8 up or from −8 down.
Assay [2] can be described thus: small-molecule binders of probe aNOTCH3, primary screen, biochemical, small-molecule microarray, 635/667 nm fluorescence (AID 1120).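 Further: probe is a biotin-tagged antibody raised against NOTCH3 rather than NOTCH3 protein; score merges spot fluorescence near 667 nm with spot signal to noise.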 As to conditions: higher = more signal.
The nature of assay [3]: small-molecule binders of probe aNOTCH2, primary screen, biochemical, small-molecule microarray, 635/667 nm fluorescence (AID 1121).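 Further: score merges feature fluorescence read at 667 nm with its signal to noise.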 The following applies: higher = more signal.
Assay [4] has as its target Carbonic anhydrase 2 (Homo sapiens) (UniProt P00918). In words: CAII small-molecule binders, profiling panel, biochemical, small-molecule microarray, Alexa647-labelled CAII (AID 1122). The following applies: CAII-A647 binding fluorescence, higher = more signal.
Assay [5] can be described thus: COS7 lysate on small-molecule microarray, probe aHis, 635 nm (AID 1123).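 Further: z-score combines 667nm fluorescence intensity with signal-to-noise per printed compound spot.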 As to conditions: COS7 cell lysate, fluorescence, higher = more signal.
Assay [6] is described as follows: compound binding in COS7 lysate, probe aLAP1, primary screen, cell lysate, small-molecule microarray (AID 1124).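 Further: lysate comes from COS7 cells expressing LAP1 and is applied at 0.3 µg/mL; score merges spot fluorescence near 667 nm with signal-to-noise over triplicate slides.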 As to conditions: probe aLAP1, fluorescence, higher = more signal.
The next assay relates to Sam68 (KHDRBS1). In words: Sam68 small-molecule binders, primary screen, biochemical, small-molecule microarray, 635 nm fluorescence (AID 1125).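 Further: score merges 667 nm channel intensity with signal to noise over triplicate slides.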 The following applies: small-molecule microarray binding, higher = more signal.
Assay [7] concerns Chordin-like protein 2 (CHRDL2). In words: CHRDL2 small-molecule binders, primary screen, biochemical, small-molecule microarray, 635 nm fluorescence (AID 1126).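 Further: printed compound slides probed with Chrdl2 protein at 4 µg/mL for 1 h at 4 C; score merges 667 nm emission intensity with signal to noise over three replicate slides.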 The following applies: small-molecule microarray binding, fluorescence 635 nm; higher = more signal.
Assay [8] concerns the target Concanavalin-A (Canavalia ensiformis) (UniProt P02866). In words: ConA small-molecule binders, primary screen, artefact control for SMM control protein annotation, biochemical, small-molecule microarray, Alexa647 label, 635 nm (AID 1127).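 Further: z combines 667 nm emission intensity with signal-to-noise across three replicate slides.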 As to conditions: ConA-A647 binding fluorescence, higher = more signal.
Assay [9] can be described thus: anti-His antibody binders, primary screen, artefact control for SMM control protein annotation, biochemical, small-molecule microarray, 635 nm fluorescence (AID 1128).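 Further: score merges feature fluorescence with signal-to-noise for each printed compound spot.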 The following applies: anti-His Alexa647 antibody binding, higher = more signal.
In assay [10] the test system is Human papillomavirus type 1a E7 protein (residues 1-88). In words: HPV1a E7 small-molecule binders, primary screen, biochemical, small-molecule microarray, residues 1-88, 635 nm (AID 1129). The following applies: small-molecule microarray binding, fluorescence 635 nm; higher = more signal.
In assay [11] the target is Focal adhesion kinase 1 (Homo sapiens) (UniProt Q05397). In words: small-molecule microarray binders of FAK, primary screen, biochemical, 635/667 nm fluorescence, BSA, DTT (AID 1130).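 Further: composite of spot emission at 667 nm and signal to noise over triplicate slides.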 The following applies: PTK2 binding, 635 nm fluorescence, higher = more signal.
Sequence of Focal adhesion kinase 1 (Homo sapiens) (Q05397 whole entry, looked up): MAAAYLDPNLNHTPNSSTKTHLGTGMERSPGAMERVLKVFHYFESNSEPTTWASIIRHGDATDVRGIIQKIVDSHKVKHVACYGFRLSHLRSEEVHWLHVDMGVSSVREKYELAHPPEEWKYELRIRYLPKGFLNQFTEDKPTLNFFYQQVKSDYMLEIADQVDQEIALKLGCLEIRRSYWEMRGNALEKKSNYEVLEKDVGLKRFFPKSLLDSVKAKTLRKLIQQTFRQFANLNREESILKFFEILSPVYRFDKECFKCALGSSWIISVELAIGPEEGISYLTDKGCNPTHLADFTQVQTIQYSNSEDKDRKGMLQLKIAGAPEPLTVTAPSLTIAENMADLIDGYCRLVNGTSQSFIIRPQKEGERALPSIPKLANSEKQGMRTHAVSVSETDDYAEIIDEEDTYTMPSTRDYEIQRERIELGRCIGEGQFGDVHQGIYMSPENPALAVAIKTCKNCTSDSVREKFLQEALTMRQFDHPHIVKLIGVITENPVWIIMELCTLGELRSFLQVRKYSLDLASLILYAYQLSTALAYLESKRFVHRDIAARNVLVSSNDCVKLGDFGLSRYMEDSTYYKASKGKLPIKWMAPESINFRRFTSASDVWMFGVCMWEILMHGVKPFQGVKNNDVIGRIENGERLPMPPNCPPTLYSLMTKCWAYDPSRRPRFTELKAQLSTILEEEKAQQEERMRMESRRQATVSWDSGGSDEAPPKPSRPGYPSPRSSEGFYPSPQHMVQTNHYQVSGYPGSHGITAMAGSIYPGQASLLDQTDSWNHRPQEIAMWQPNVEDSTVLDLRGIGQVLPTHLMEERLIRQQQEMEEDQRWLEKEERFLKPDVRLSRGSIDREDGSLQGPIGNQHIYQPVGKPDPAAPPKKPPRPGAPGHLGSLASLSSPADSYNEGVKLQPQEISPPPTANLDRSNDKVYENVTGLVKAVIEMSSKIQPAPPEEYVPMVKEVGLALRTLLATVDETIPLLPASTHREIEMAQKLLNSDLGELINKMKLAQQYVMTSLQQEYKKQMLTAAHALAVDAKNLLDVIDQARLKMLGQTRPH
Assay [12] deals with Fibrinogen (Alexa647-labelled). In words: fibrinogen binders on compound microarrays, profiling panel, artefact control for SMM control-protein annotation, biochemical, small-molecule microarray, 635/667 nm fluorescence (AID 1131).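 Further: z-score merges 667 nm fluorescence with per-spot signal-to-noise over triplicate slides.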 As to conditions: fibrinogen-A647 binding fluorescence, higher = more signal.
For assay [13], the target named is Follistatin (Homo sapiens) (UniProt P19883). In words: follistatin binders on small-molecule microarrays, primary screen, biochemical, small-molecule microarray, 635/667 nm fluorescence (AID 1132). The following applies: FST binding, 635 nm fluorescence, higher = more signal.
Sequence of Follistatin (Homo sapiens) (P19883 whole entry, looked up): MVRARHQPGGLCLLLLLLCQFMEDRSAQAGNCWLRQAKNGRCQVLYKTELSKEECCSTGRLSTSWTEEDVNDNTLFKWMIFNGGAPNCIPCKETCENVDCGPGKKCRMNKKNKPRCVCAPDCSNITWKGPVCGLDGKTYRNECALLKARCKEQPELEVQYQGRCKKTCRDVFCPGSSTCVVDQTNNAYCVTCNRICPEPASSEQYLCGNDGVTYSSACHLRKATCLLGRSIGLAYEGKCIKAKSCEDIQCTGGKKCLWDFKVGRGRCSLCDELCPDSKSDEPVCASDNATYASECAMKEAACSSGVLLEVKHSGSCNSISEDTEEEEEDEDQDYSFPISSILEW
In assay [14] the target is Fibroblast growth factor 2 (Homo sapiens) (UniProt P09038). In words: FGF2 binders on small-molecule microarrays, primary screen, biochemical, small-molecule microarray, 635/667 nm fluorescence (AID 1133). The following applies: small-molecule microarray binding, FGF2, fluorescence 635/667; higher = more signal.
Sequence of Fibroblast growth factor 2 (Homo sapiens) (P09038 whole entry, looked up): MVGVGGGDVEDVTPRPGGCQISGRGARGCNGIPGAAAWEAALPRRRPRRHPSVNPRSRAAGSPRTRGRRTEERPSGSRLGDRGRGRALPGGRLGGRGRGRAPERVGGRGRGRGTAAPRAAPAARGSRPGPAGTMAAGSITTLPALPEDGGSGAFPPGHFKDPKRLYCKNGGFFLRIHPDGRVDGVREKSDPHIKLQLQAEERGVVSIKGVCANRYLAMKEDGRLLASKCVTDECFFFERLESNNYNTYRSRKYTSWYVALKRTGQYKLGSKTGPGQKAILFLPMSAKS
Assay [15] can be described thus: mitochondrial membrane potential change in A549 cells, profiling panel, cell-based, JC-1 fluorescence, basal, 24 h, 100 nL (AID 1138).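 Further: A549 lung adenocarcinoma cells under basal conditions with no added stimulus; test concentration not given here.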 As to conditions: higher = more signal.
For a further assay, the system named is Lefty1. In words: Lefty1 binders on small-molecule microarrays, primary screen, biochemical, small-molecule microarray, 635/667 nm fluorescence (AID 1139). The following applies: small-molecule microarray binding, fluorescence 635/667; higher = more signal.
Assay [16] deals with wheat germ agglutinin (Triticum aestivum), Alexa647-labelled. In words: wheat germ agglutinin binders on compound microarrays, profiling panel, artefact control for SMM control-protein annotation, biochemical, small-molecule microarray, 635/667 nm fluorescence (AID 1140).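 Further: score merges 667 nm feature emission with signal to noise over triplicate slides.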 As to conditions: WGA-A647 binding, 635 nm fluorescence, higher = more signal.
The target in assay [17] is Luciferin 4-monooxygenase (Photinus pyralis) (UniProt P08659). In words: firefly luciferase enzyme inhibitors, primary screen, biochemical, luminescence, purified enzyme, 2006 set (AID 1141).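 Further: cell-free assay with purified firefly luciferase at 100 ng per well in PBS; test concentration not given here.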 The following applies: SteadyGlo luminescence, 30 min, higher = more signal, called active from +8 up or from −8 down.
Sequence of Luciferin 4-monooxygenase (Photinus pyralis) (P08659 whole entry, looked up): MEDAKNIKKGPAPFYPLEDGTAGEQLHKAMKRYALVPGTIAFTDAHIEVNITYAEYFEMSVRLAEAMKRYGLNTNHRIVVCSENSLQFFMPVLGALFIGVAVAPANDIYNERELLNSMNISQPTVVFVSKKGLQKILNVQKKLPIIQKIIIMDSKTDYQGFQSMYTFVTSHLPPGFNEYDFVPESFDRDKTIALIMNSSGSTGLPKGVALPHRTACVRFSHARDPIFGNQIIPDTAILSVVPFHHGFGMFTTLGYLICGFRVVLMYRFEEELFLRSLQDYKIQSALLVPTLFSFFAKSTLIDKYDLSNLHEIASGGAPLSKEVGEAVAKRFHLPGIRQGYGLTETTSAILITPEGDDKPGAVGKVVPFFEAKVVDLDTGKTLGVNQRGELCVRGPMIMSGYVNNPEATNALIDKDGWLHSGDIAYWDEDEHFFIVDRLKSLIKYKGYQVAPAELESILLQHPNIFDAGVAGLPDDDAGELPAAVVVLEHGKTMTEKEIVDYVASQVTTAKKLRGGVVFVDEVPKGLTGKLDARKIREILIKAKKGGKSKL

The source made the active and inactive calls.

Sequence of Albumin (Bos taurus) (P02769 whole entry, looked up): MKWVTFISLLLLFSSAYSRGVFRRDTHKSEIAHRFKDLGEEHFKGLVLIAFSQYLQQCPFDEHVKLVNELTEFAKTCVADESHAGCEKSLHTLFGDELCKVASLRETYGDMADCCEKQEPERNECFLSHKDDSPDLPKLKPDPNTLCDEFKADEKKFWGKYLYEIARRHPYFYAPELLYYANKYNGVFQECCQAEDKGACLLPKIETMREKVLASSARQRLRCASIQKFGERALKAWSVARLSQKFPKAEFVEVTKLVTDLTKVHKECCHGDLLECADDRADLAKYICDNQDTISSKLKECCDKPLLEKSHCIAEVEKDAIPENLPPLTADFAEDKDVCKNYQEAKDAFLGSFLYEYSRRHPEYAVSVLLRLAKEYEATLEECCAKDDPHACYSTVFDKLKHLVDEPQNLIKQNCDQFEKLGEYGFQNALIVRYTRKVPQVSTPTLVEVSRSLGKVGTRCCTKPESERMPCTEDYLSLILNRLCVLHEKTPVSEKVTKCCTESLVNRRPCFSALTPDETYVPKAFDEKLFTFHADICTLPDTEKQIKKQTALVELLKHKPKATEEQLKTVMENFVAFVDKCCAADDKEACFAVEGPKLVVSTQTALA
Sequence of Concanavalin-A (Canavalia ensiformis) (P02866 whole entry, looked up): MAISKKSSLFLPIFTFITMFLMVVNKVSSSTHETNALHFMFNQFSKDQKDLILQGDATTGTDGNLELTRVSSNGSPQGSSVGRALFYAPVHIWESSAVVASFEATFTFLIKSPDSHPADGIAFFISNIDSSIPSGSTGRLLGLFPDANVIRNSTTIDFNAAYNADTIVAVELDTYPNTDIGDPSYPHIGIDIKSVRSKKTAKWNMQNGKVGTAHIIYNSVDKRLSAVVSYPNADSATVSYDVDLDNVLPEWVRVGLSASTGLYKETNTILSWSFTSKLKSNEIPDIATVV

As to `COCCOC(=O)N1C(=O)[C@@]2(c3cc(C#CC4=CCCCC4)ccc31)[C@H](c1ccccc1OCCO)N1[C@H](c3ccccc3)[C@H](c3ccccc3)OC(=O)[C@H]1[C@@H]2C(=O)N1CCN(c2ncccn2)CC1`, the composite z-score with Albumin (Bos taurus) is 0.326; in assay [2] it was 0.212; in assay [3], -0.154; in [4] it was 0.214; in assay [5], 0.634; in [6], 0.297. Further, the composite z-score with Sam68 (KHDRBS1) was 1.06; in assay [7], 0.374; in assay [8], 1.06; in [9], 0.624; in [10], 1.15; in [11], 0.732. The composite z-score in assay [12] was determined as 0.635; in assay [13] it was 0.76; in assay [14] it was 0.779; in the assay on Lefty1, 0.772; in assay [16], 0.343. Besides, in [1], the composite Z-score was -0.17 (inactive). The values for the z-score in assay [15] and in assay [17] were -1.05 and -1.47 (inactive), respectively.

Take `C[C@@H]1NC(=O)[C@@H](Cc2ccccc2)NC(=O)[C@@]23C(=O)N[C@@H](Cc4ccccc4)C2[C@H](C)[C@@]2(C)O[C@H]2C3/C=C/C/C=C\CNC1=O` (stereo not given in full): the composite z-score with Albumin (Bos taurus) was 0.324; in [2], -0.277; in assay [3] it was -0.125; in assay [4], 0.493; in assay [5] it was 1.05; in assay [6], 0.074. The composite z-score in the assay with Sam68 (KHDRBS1) is 0.126; in assay [7], -0.153; in assay [8], -0.447; in [9] it was -0.116; in [10], -0.514; in assay [11], -0.0535. Further, the composite z-score in assay [12] was -0.913; in assay [13], 0.41; in assay [14] it was -0.0086; in the assay on Lefty1, 0.633; in assay [16], -0.889. Further, the composite Z-score in assay [1] was -0.888 (inactive). For the same compound, the z-score in assay [15] was -0.0637; in assay [17] it was -1.03 (inactive).

Take `CC(C)NC(=O)[C@@]1(c2ccc([N+](=O)[O-])cc2)CC(=O)N(C2CCCCC2)[C@@H]1c1ccc(CO)cc1`: the composite z-score is 0.807 with Albumin (Bos taurus); 0.325 in assay [2]; -0.245 in [3]; 0.729 in assay [4]; 2.17 in assay [5]; 0.94 in assay [6]. Besides, the composite z-score with Sam68 (KHDRBS1) is 1.26; in assay [7], -0.0413; in [8] it was 1.02; in assay [9], 2.4; in [10] it was 1.17; in assay [11], 0.959. In addition, the composite z-score was determined as 0.729 in [12]; 1.28 in [13]; 0.584 in [14]; 1.29 in the assay on Lefty1; 0.965 in assay [16]. Also, in assay [1], the composite Z-score was -0.107 (inactive). Also, the z-score in [15] is 0.438; in assay [17], 1.46 (inactive).

For `CCCNC(=O)[C@@]1(C)c2ccccc2C(=O)N(c2ccc(C)cn2)[C@H]1c1ccc(CO)cc1`, the composite z-score with Albumin (Bos taurus) was -0.0296; in assay [2] it was -0.246; in [3] it was -0.108; in [4] it was 0.699; in assay [5], -0.604; in assay [6] it was -0.105. The composite z-score was -0.264 in the assay with Sam68 (KHDRBS1); 0.0286 in [7]; -0.283 in assay [8]; 0.0998 in [9]; -0.268 in assay [10]; 0.23 in assay [11]. The composite z-score in assay [12] was -1.78; in [13], 0.169; in [14], -0.465; in the assay on Lefty1 it was -0.0558; in assay [16], -0.311. Moreover, the composite Z-score in assay [1] was 0.164 (inactive). Also, the z-score in assay [15] was 0.672; in assay [17] it was -0.714 (inactive).

Turning to `C=C(/C(=C/C[C@H](OC(C)=O)c1ccc(CO)o1)c1cnc2ccccc2c1)C(C)C`, the composite z-score is 0.899 with Albumin (Bos taurus); 0.245 in assay [2]; -0.148 in [3]; 0.945 in assay [4]; 0.948 in assay [5]; 0.269 in [6]. For the same compound, the composite z-score came to 1.29 with Sam68 (KHDRBS1); 1.06 in [7]; 1.14 in assay [8]; 1.07 in assay [9]; 1.16 in [10]; 0.38 in [11]. Besides, the composite z-score in [12] turned out to be 0.988; in assay [13], 1.39; in assay [14] it was 1.41; with Lefty1, 1.55; in [16], 1.33. For the same compound, the composite Z-score in [1] was 0.456 (inactive). The z-score in assay [15] was -0.874; in [17] it was -1.41 (inactive).

Consider `N[C@@H](Cc1ccccc1)C(=O)NCc1cn(Cc2ccccc2)nn1`, for which the composite z-score in the assay with Albumin (Bos taurus) was -0.337; in assay [2] it was -0.0656; in [3], -0.101; in assay [4], 0.431; in assay [5] it was -0.276; in assay [6], -0.0884. Besides, the composite z-score with Sam68 (KHDRBS1) is -0.341; in assay [7], 0.849; in assay [8], -0.0527; in assay [9] it was 0.615; in assay [10] it was -0.096; in assay [11], -0.519. Also, the composite z-score in assay [12] was found to be 0.395; in assay [13], 1.15; in assay [14] it was 0.416; in the assay on Lefty1, 0.2; in [16], 0.309. Also, the composite Z-score in [1] is 0.961 (inactive). Also, the z-score is 0.154 in [15] and -0.352 (inactive) in [17].

As for `COc1ccc([Si](C)(C)[C@H]2[C@H](CC(=O)N(CCO)Cc3ccccc3)O[C@@]3(C(=O)N(C)c4c(Br)cc(C)cc43)[C@@H]2C)cc1`, the composite z-score in the assay with Albumin (Bos taurus) is 0.509; in assay [2], -0.0072; in [3], -0.179; in [4], 0.731; in [5] it was 1.07; in [6], 0.0123. Also, the composite z-score in the assay with Sam68 (KHDRBS1) is 0.995; in assay [7], 1.27; in assay [8], 0.652; in assay [9] it was 1.19; in [10] it was 1.03; in assay [11], -0.0842. Moreover, the composite z-score was -0.009 in [12]; 1.51 in [13]; 1.84 in assay [14]; 1.57 in the assay on Lefty1; 0.61 in assay [16]. Also, in assay [1], the composite Z-score is -0.324 (inactive). Besides, the z-score is -0.774 in assay [15] and -0.342 (inactive) in [17].

With `CCCCCCc1nc(Cc2cc(OC)c(OC)c(OC)c2)cc2c1[Si](C(C)C)(C(C)C)OC2`, the composite z-score with Albumin (Bos taurus) was -0.526; in [2], -0.0395; in assay [3] it was -0.153; in assay [4], -0.0134; in assay [5], 0.157; in assay [6] it was -0.0343. In addition, the composite z-score in the assay on Sam68 (KHDRBS1) is 0.239; in assay [7], 0.472; in [8], 0.524; in [9], -0.215; in assay [10] it was -0.517; in assay [11], -0.191. Also, the composite z-score in assay [12] was -0.0217; in [13], 0.422; in assay [14], 0.521; with Lefty1, 0.566; in assay [16], -0.0555. Further, in assay [1], the composite Z-score is 0.0886 (inactive). The z-score in assay [15] is 0.185; in assay [17], 0.809 (inactive).
